Hit rate of the full screen: of about 39,000 compounds, about 1,500 (3.8%) were called active. The sample as a whole holds a higher share of actives than the screen did.
test system: HSkMC (human skeletal muscle cells); assay: cytotoxicity call (relative viability < 0.9); conditions: 10 µM

Row | Structure (SMILES) | cytotoxicity call
1 | C[C@H]1CN([C@@H](C)CO)C(=O)c2cccc(NC(=O)c3ccc(-c4nccs4)cc3)c2O[C@H]1CN(C)Cc1ccc(Cl)c(Cl)c1 | inactive
2 | C[C@H]1CN([C@@H](C)CO)C(=O)c2cccc(NC(=O)Nc3ccc(C(F)(F)F)cc3)c2O[C@@H]1CN(C)C(=O)Nc1cccc2ccccc12 | active
3 | C=CC[C@@H](CC(=O)N[C@@H](CO)Cc1ccccc1)C(=O)NC[C@@H](OC(=O)[C@@H](CC=C)Cc1ccc(F)cc1)c1ccccc1 | inactive
4 | C[C@H]1CN([C@@H](C)CO)C(=O)c2cc(NC(=O)C3CCCCC3)ccc2O[C@@H]1CN(C)Cc1ccc(-c2ccccc2)cc1 | inactive
5 | C[C@H](CO)N1C[C@H](C)[C@H](CN(C)S(=O)(=O)c2cn(C)cn2)OCCCC[C@H](C)Oc2ccc(NC(=O)Nc3ccc(C(F)(F)F)cc3)cc2C1=O | inactive
6 | C[C@H](CO)N1C[C@H](C)[C@@H](CN(C)C(=O)Nc2cccc3ccccc23)OCCCC[C@H](C)Oc2ccc(NS(=O)(=O)c3cn(C)cn3)cc2C1=O | inactive
7 | COc1ccc(N(C(=O)CCl)[C@@H](C(=O)NCCc2ccccc2)c2ccc(Cl)s2)cc1Cl | active
8 | Cc1ccc(S(=O)(=O)N(C)C[C@@H]2OCCCC[C@H](C)Oc3ccc(NS(=O)(=O)c4ccc(Cl)cc4)cc3C(=O)N([C@H](C)CO)C[C@@H]2C)cc1 | inactive
9 | C[C@@H]1CN([C@@H](C)CO)C(=O)c2cc(NC(=O)Nc3ccccc3)ccc2O[C@H]1CN(C)Cc1ccc(C(F)(F)F)cc1 | active
10 | COc1ccc(CN(C)C[C@@H]2OCCCC[C@@H](C)Oc3ccc(NC(=O)c4ccncc4)cc3C(=O)N([C@H](C)CO)C[C@H]2C)cc1 | inactive
11 | C[C@@H]1CN([C@H](C)CO)C(=O)c2cc(NC(=O)Nc3ccc4c(c3)OCO4)ccc2O[C@@H]1CN(C)Cc1ccc(C(=O)Nc2ccccc2N)cc1 | inactive
12 | COc1ccc(S(=O)(=O)Nc2ccc3c(c2)C(=O)N([C@@H](C)CO)C[C@@H](C)[C@H](CN(C)Cc2ccc(-c4ccccc4)cc2)O3)cc1 | active
13 | COc1ccc(S(=O)(=O)Nc2cccc3c2O[C@H](CN(C)S(C)(=O)=O)[C@H](C)CN([C@@H](C)CO)C3=O)cc1 | inactive
14 | COC(=O)c1cc(S(C)(=O)=O)ccc1OC | inactive
15 | O=C(O)C1(c2cccs2)CCCC1 | inactive
16 | C[C@@H]1CN([C@H](C)CO)C(=O)Cc2cc(NS(=O)(=O)c3ccc(F)cc3)ccc2O[C@H]1CN(C)Cc1ccc(Cl)c(Cl)c1 | inactive
17 | N#C[C@@H]1N[C@H](CO)[C@H]1c1ccccc1 | inactive
18 | c1cncc(-c2nc3ccc4ccccc4c3c3c2CCCC3)c1 | inactive
19 | Cc1ccc(S(=O)(=O)Nc2ccc3c(c2)C(=O)N([C@H](C)CO)C[C@H](C)[C@@H](CN(C)Cc2ccncc2)OCCCC[C@H](C)O3)cc1 | inactive
20 | C[C@H](NC(=O)[C@@H]1N[C@@H]2c3ccc(-c4ccc(C(=O)N(C)C)cc4)c(=O)n3C[C@@H]2[C@H]1CO)c1ccccc1 | inactive

Row | Structure (SMILES) | cytotoxicity call
21 | Cc1ccc(S(=O)(=O)Nc2ccc3c(c2)CC(=O)N([C@H](C)CO)C[C@H](C)[C@H](CN(C)Cc2ccc(Oc4ccccc4)cc2)O3)cc1 | inactive
22 | C[C@@H]1CCCCO[C@@H](CN(C)C(=O)CCC(F)(F)F)[C@H](C)CN([C@@H](C)CO)C(=O)c2cc(NS(=O)(=O)c3cccs3)ccc2O1 | inactive
23 | COc1ccc(S(=O)(=O)N(C)C[C@@H]2Oc3ncc(C#CC(C)(C)O)cc3C(=O)N([C@H](C)CO)C[C@@H]2C)cc1 | inactive
24 | C[C@@H]1CN([C@@H](C)CO)S(=O)(=O)c2ccc(C#Cc3ccccc3F)cc2O[C@@H]1CN(C)C(=O)c1ccc2c(c1)OCO2 | inactive
25 | COc1ccc2c3c([nH]c2c1)[C@@H](CO)N(C[C@]13CCN(CC1)CC1CCCCC1)C(=O)Nc1c(noc1C)C | inactive
26 | C[C@H](CO)N1C[C@H](C)[C@H](CN(C)C(=O)NC2CCCCC2)Oc2ccc(NS(=O)(=O)c3cn(C)cn3)cc2CC1=O | inactive
27 | CCCNc1nc(Nc2ccc(C#N)cc2)ncc1C#CCCCNC(=O)[C@H](C)N(C)C(=O)/C=C/CN(C)C | active
28 | C[C@@H]1CN([C@H](C)CO)C(=O)c2cc(NC(=O)Cc3ccccc3)ccc2O[C@@H](C)CCCCO[C@@H]1CN(C)Cc1ccc(Cl)c(Cl)c1 | inactive
29 | CC(C)NC(=O)Nc1ccc2c(c1)CC(=O)N([C@H](C)CO)C[C@@H](C)[C@@H](CN(C)Cc1ccc(-c3ccccc3)cc1)O2 | inactive
30 | CCOC(=O)c1c(CN2CCN(CCOCCO)CC2)n(-c2ccccc2)c2cc(Br)c(O)cc12 | inactive
31 | C[C@H](CO)N1C[C@H](C)[C@@H](CN(C)C(=O)Nc2ccccc2)Oc2ccc(NC(=O)Nc3ccc(C(F)(F)F)cc3)cc2CC1=O | inactive
32 | CCC(=O)N1Cc2cc(C(=O)Nc3nccs3)nc(-c3cccc(-c4ccccc4OC)c3)c2[C@H]1CCO | active
33 | C[C@@H]1CN([C@H](C)CO)S(=O)(=O)c2ccc(C#Cc3ccncc3)cc2O[C@@H]1CN(C)C(=O)C1CCC1 | inactive
34 | C[C@@H]1CN([C@@H](C)CO)C(=O)c2cc(NC(=O)Nc3ccc(C(F)(F)F)cc3)ccc2O[C@@H]1CN(C)Cc1ccc(Oc2ccccc2)cc1 | active
35 | COc1ccc(S(=O)(=O)N(C)C[C@H]2Oc3ncc(-c4ccncc4)cc3C(=O)N([C@@H](C)CO)C[C@@H]2C)cc1 | inactive
36 | C[C@@H]1CN([C@@H](C)CO)C(=O)c2cccc(NC(=O)Nc3ccc(C(F)(F)F)cc3)c2O[C@H]1CN(C)Cc1ccc(C(=O)Nc2ccccc2N)cc1 | inactive
37 | C[C@@H]1CCCCO[C@H](CN(C)C(=O)Cc2ccccc2)[C@H](C)CN([C@@H](C)CO)C(=O)c2cc(NC(=O)Nc3ccc(C(F)(F)F)cc3)ccc2O1 | active
38 | C[C@H](CO)N1C[C@H](C)[C@H](CN(C)Cc2ccc(-c3ccccc3)cc2)Oc2ccc(NC(=O)Nc3ccc(F)cc3)cc2C1=O | inactive
39 | C[C@@H]1CCCCO[C@H](CN(C)C(=O)Nc2cccc3ccccc23)[C@@H](C)CN([C@@H](C)CO)C(=O)c2cc(NC(=O)c3ccncc3)ccc2O1 | active
40 | COc1ccc(S(=O)(=O)Nc2ccc3c(c2)CC(=O)N([C@@H](C)CO)C[C@@H](C)[C@H](CN(C)Cc2ccc(-c4ccccc4)cc2)O3)cc1 | inactive

From the antibiotic and cytotoxicity screens of Wong et al. (2023)
